From PubChem BioAssay (NCATS)
Inconclusive results are not listed. The source made the active and inactive calls. Calls come from the whole dose curve; as a rule, active = well fitted curve in the direction sought with a large enough effect; inconclusive = small, poorly fitted or top-dose-only effect, or another doubt; inactive = no such curve, though single readings can be large; an effect the other way counts as inactive or inconclusive.

How the values were obtained:
HACAT = experiment: qHTS assay to identify novel small-molecules to repurpose for Merkel cell carcinoma treatment (AID 1296009); details: MCC and control cell lines, CellTiter-Glo viability, 72 h; at 44.8 µM (top of the series) unless noted; note: nearly all actives have a fitted effect of over 60% in size
Summary of the method: (§1)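 Dose-response viability screen; 72 hr exposure at 37 degree celsius; CellTiter-Glo added, 10 min room temperature, luminescence read; RLUs scaled between no-cell and DMSO wells.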

NIH3T3 = experiment: as above; details: MCC and control cell lines, CellTiter-Glo viability, 72 h; at 44.8 µM (top of the series) unless noted
Summary of the method: as §1

C33A = experiment: Primary qHTS to identify gynecologic anti-cancer compounds using libraries of approved drugs and bioactive compounds (AID 1345084); details: Gynecologic cancer cell panel viability, ATPlite luminescence, 48 h; series mostly up to 57.5 µM; note: % is set by controls: 0 for no effect and ±100 for the full control effect; nearly all actives have a fitted effect of over 55% in size
Summary of the method: (§2)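 Measured: luminescence after ATPlite addition (15 min, RT). Exposure: 48 h, 37 C, 5% CO2.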

CAOV3 = experiment: as above; details: Gynecologic cancer cell panel viability, ATPlite luminescence, 48 h; series mostly up to 57.5 µM
Summary of the method: as §2

CASKI = experiment: as above; details: Gynecologic cancer cell panel viability, ATPlite luminescence, 48 h; series mostly up to 57.5 µM
Summary of the method: as §2

Es-2 = experiment: as above; details: Gynecologic cancer cell panel viability, ATPlite luminescence, 48 h; series mostly up to 57.5 µM
Summary of the method: as §2

HeLa = experiment: as above; details: Gynecologic cancer cell panel viability, ATPlite luminescence, 48 h; series mostly up to 57.5 µM
Summary of the method: as §2

Hek293T = experiment: as above; details: Gynecologic cancer cell panel viability, ATPlite luminescence, 48 h, control line for the selectivity index; series mostly up to 57.5 µM
Summary of the method: as §2

JEG-3 = experiment: as above; details: Gynecologic cancer cell panel viability, ATPlite luminescence, 48 h; series mostly up to 57.5 µM
Summary of the method: as §2

OV90 = experiment: as above; details: Gynecologic cancer cell panel viability, ATPlite luminescence, 48 h; series mostly up to 57.5 µM
Summary of the method: as §2

PA-1 = experiment: as above; details: Gynecologic cancer cell panel viability, ATPlite luminescence, 48 h; series mostly up to 57.5 µM
Summary of the method: as §2

SKOV3 = experiment: as above; details: Gynecologic cancer cell panel viability, ATPlite luminescence, 48 h; series mostly up to 57.5 µM
Summary of the method: as §2

Tov-21-G = experiment: as above; details: Gynecologic cancer cell panel viability, ATPlite luminescence, 48 h; series mostly up to 57.5 µM
Summary of the method: as §2

Tov112D = experiment: as above; details: Gynecologic cancer cell panel viability, ATPlite luminescence, 48 h; series mostly up to 57.5 µM
Summary of the method: as §2

C[C@@H]1CC2OC(=O)C3=C2C(CCC3O)[C@@]12C[C@@H](c1ccoc1)OC2=O (stereo not given in full)
inactive: outcome (HACAT) | outcome (NIH3T3) | Potency (C33A) | Potency (CAOV3) | outcome (CASKI) | Potency (Es-2) | Potency (HeLa) | Potency (Hek293T) | Potency (JEG-3) | Potency (OV90) | Potency (PA-1) | Potency (SKOV3) | Potency (Tov-21-G) | Potency (Tov112D)

C=C(COC(=O)CC(C)C)C1Cc2cc(C(C)=O)ccc2O1 (stereo not given)
inactive: outcome (HACAT) | outcome (NIH3T3) | Potency (C33A) | Potency (CAOV3) | outcome (CASKI) | Potency (Es-2) | Potency (HeLa) | Potency (Hek293T) | Potency (JEG-3) | Potency (OV90) | Potency (PA-1) | Potency (SKOV3) | Potency (Tov-21-G) | Potency (Tov112D)

COc1cc(C)c(C(=O)NC2C(C)OC(OC3CCC(C)C4C3C=C(C)C3/C(C)=C\CC/C(C)=C/C5(C)C=C(C(=O)O)C(C)CC56OC(=O)/C(=C(\O)C34C)C6=O)C(O)C2(C)O)c(O)c1 (stereo not given)
inactive: outcome (HACAT) inactive [at 9.27 µM] | outcome (NIH3T3) inactive [at 9.27 µM] | activity change, negative = cytotoxicity (C33A) 8.62% [at 11.6 µM] | activity change, negative = cytotoxicity (CAOV3) 11.9% [at 11.6 µM] | activity change, negative = cytotoxicity (CASKI) 23.4% [at 11.6 µM] | activity change, negative = cytotoxicity (Es-2) -2.46% [at 11.6 µM] | activity change, negative = cytotoxicity (HeLa) 2.6% [at 11.6 µM] | activity change, negative = cytotoxicity (Hek293T) 9.94% [at 11.6 µM] | activity change, negative = cytotoxicity (JEG-3) 4.16% [at 11.6 µM] | activity change, negative = cytotoxicity (OV90) 6.29% [at 11.6 µM] | activity change, negative = cytotoxicity (PA-1) -2.04% [at 11.6 µM] | activity change, negative = cytotoxicity (SKOV3) -10.1% [at 11.6 µM] | activity change, negative = cytotoxicity (Tov-21-G) 4.24% [at 11.6 µM] | activity change, negative = cytotoxicity (Tov112D) 8.49% [at 11.6 µM]

CC1(C)CC[C@]2(C(=O)O[C@@H]3O[C@H](CO)[C@@H](O)[C@H](O)[C@H]3O)CC[C@]3(C)C(=CCC4[C@@]5(C)C[C@H](O)[C@H](O[C@@H]6O[C@H](C(=O)O)[C@@H](O)[C@H](O)[C@H]6O)[C@@](C)(CO)C5CC[C@]43C)C2C1 (stereo not given in full)
inactive: outcome (HACAT) inactive [at 9.27 µM] | outcome (NIH3T3) inactive [at 9.27 µM] | activity change, negative = cytotoxicity (C33A) -10.3% [at 6.55 µM] | activity change, negative = cytotoxicity (CAOV3) 19.8% [at 6.55 µM] | activity change, negative = cytotoxicity (CASKI) -13.7% [at 6.55 µM] | activity change, negative = cytotoxicity (Es-2) -1.31% [at 6.55 µM] | activity change, negative = cytotoxicity (HeLa) -7.43% [at 6.55 µM] | activity change, negative = cytotoxicity (Hek293T) -0.0375% [at 6.55 µM] | activity change, negative = cytotoxicity (JEG-3) -4.92% [at 6.55 µM] | activity change, negative = cytotoxicity (OV90) -11.4% [at 6.55 µM] | activity change, negative = cytotoxicity (PA-1) 1.64% [at 6.55 µM] | activity change, negative = cytotoxicity (SKOV3) 14.6% [at 6.55 µM] | activity change, negative = cytotoxicity (Tov-21-G) -2.15% [at 6.55 µM] | activity change, negative = cytotoxicity (Tov112D) 8.5% [at 6.55 µM]

Nc1ccc(-n2nc(C(F)(F)F)cc2C(F)(F)F)cc1
inactive: outcome (HACAT) | outcome (NIH3T3) | Potency (C33A) | Potency (CAOV3) | outcome (CASKI) | Potency (Es-2) | Potency (HeLa) | Potency (Hek293T) | Potency (JEG-3) | Potency (OV90) | Potency (PA-1) | Potency (SKOV3) | Potency (Tov-21-G) | Potency (Tov112D)

CCC/C=C/C=C/C1CC(O)C(O)C(=O)C1CO (stereo not given)
inactive: outcome (HACAT) | outcome (NIH3T3) | Potency (C33A) | Potency (CAOV3) | outcome (CASKI) | Potency (Es-2) | Potency (HeLa) | Potency (Hek293T) | Potency (JEG-3) | Potency (OV90) | Potency (PA-1) | Potency (SKOV3) | Potency (Tov-21-G) | Potency (Tov112D)

O=C(O)CC/C=C\C[C@H]1CO[C@@H](c2ccccc2Cl)O[C@H]1c1ccccc1O
inactive: outcome (HACAT) | outcome (NIH3T3) | Potency (C33A) | Potency (CAOV3) | outcome (CASKI) | Potency (Es-2) | Potency (HeLa) | Potency (Hek293T) | Potency (JEG-3) | Potency (OV90) | Potency (PA-1) | Potency (SKOV3) | Potency (Tov-21-G) | Potency (Tov112D)

CC1(C)CCC2(C(=O)O)CCC3(C)C(=CCC4C5(C)CCC(O)C(C)(CO)C5C(O)CC43C)C2C1 (stereo not given)
inactive: outcome (HACAT) inactive [at 17.4 µM] | outcome (NIH3T3) inactive [at 17.4 µM] | Potency (C33A) | Potency (CAOV3) | outcome (CASKI) | Potency (Es-2) | Potency (HeLa) | Potency (Hek293T) | Potency (JEG-3) | Potency (OV90) | Potency (PA-1) | Potency (SKOV3) | Potency (Tov-21-G) | Potency (Tov112D)

C=C[C@]1(C)C[C@@H](OC(=O)CSC2C[C@H]3CC[C@@H](C2)N3C)[C@]2(C)[C@H](C)CC[C@]3(CCC(=O)[C@H]32)[C@@H](C)[C@@H]1O (stereo not given in full)
inactive: outcome (HACAT) | outcome (NIH3T3) | Potency (C33A) | Potency (CAOV3) | outcome (CASKI) | Potency (Es-2) | Potency (HeLa) | Potency (Hek293T) | Potency (JEG-3) | Potency (OV90) | Potency (PA-1) | Potency (SKOV3) | Potency (Tov-21-G) | Potency (Tov112D)

C=C(C)C1CCC2(C(=O)OC3OC(COC4OC(CO)C(O)C(O)C4O)C(OC4OC(C)C(O)C(O)C4O)C(O)C3O)CCC3(C(=O)O)C(CCC4C5(C)CCC(=O)C(C)(C)C5CCC43C)C12 (stereo not given)
inactive: outcome (HACAT) inactive [at 9.27 µM] | outcome (NIH3T3) inactive [at 9.27 µM] | activity change, negative = cytotoxicity (C33A) 2.12% [at 11.6 µM] | activity change, negative = cytotoxicity (CAOV3) 1.66% [at 11.6 µM] | activity change, negative = cytotoxicity (CASKI) -3.34% [at 11.6 µM] | activity change, negative = cytotoxicity (Es-2) -14% [at 11.6 µM] | activity change, negative = cytotoxicity (HeLa) 1.62% [at 11.6 µM] | activity change, negative = cytotoxicity (Hek293T) 0.77% [at 11.6 µM] | activity change, negative = cytotoxicity (JEG-3) -1.16% [at 11.6 µM] | activity change, negative = cytotoxicity (OV90) -0.071% [at 11.6 µM] | activity change, negative = cytotoxicity (PA-1) 8.9% [at 11.6 µM] | activity change, negative = cytotoxicity (SKOV3) -6.38% [at 11.6 µM] | activity change, negative = cytotoxicity (Tov-21-G) 0.715% [at 11.6 µM] | activity change, negative = cytotoxicity (Tov112D) -0.367% [at 11.6 µM]
